The results in this text go back to PubChem BioAssay AID687014 (The Scripps Research Institute Molecular Screening Center, 2013).

Hit rate of the full screen: of about 370,000 compounds, about 6,800 (1.8%) were called active. The sample as a whole holds a higher share of actives than the screen did. Unmarked numbers belong to inactive results.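 Rule for the calls: active = activation above a cutoff set at the mean of all screened compounds plus 3 SD (cut at about 10% in these data); inactive = the rest.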

This assay has as its system Nuclear hormone receptor DAF-12 (Heterodera glycines), GAL4 fusion. Briefly: hgDAF-12 GAL4 fusion reporter activation – cell-based, luminescence, HEK293, UAS-luciferase, primary screen (AID 687014).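 Note: 0% = DMSO wells and 100% = sodium butyrate wells.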 The note with it: HEK293 GAL4-hgDAF12 UAS-luciferase reporter, agonist luminescence; at 6.8 µM; stronger effect = higher value; normalized to butyrate control.
On to `CC(C)C(=O)Nc1c(C(=O)c2ccc(F)cc2)oc2ccccc12`, for which the activation was -0.79%. The value for `COc1ccc2nc(SCC(=O)Nc3c(C)cc(C)cc3C)[nH]c2c1` was -0.27%.

Consider `COc1ccc(C(=O)NC2CC(C)(C)Cc3c2cnn3-c2ccccc2)c(OC)c1` (configuration not stated), for which the activation was -4.18%. The value for `COc1cccc(-c2nc(CS(=O)(=O)CC(=O)NCCc3ccc(OC)c(OC)c3)c(C)o2)c1` was 0.2%; that for `CC(=O)c1cc(C#N)c(SCC(=O)Nc2nccs2)nc1C` was 8.08%; that for `O=C(NCCC1=CCCCC1)c1ccc(Cl)c([N+](=O)[O-])c1` was 4.8%. In the case of `CCN(CC)S(=O)(=O)c1cc(C(=O)Nc2ccccn2)ccc1C`, the activation is 12.3% (active). The value for `COc1cc(OC)c(-n2cc(-c3ccc(Cl)cc3)[nH]c2=O)cc1Cl` was -2.27%.

With `CC(=O)N1CCc2cc(S(=O)(=O)NCCC(=O)N3CCCC3)ccc21`, the activation is 0.07%. For `Cc1csc(SCC(=O)Nc2ccc(C)c(S(=O)(=O)N(C)C)c2)n1` the value was 0.79%; for `CN[C@H]1C[C@H]2c3cc(N4CCOCC4)ccc3CCN2C[C@H]1[C@H](C)O`, -0.47%. The value for `CCN(CC)C(=O)CC[C@H]1CC[C@]2(CCCN(Cc3ccc(Cl)cc3)C2)O1` was -2.24%. Turning to `COc1ccc(CN2C(=O)N3Cc4cc(OC)ccc4C3CS2(=O)=O)cc1` (configuration not stated), the activation was -2.75%.

`CCOC(=O)[C@]12CCCC3=C1N(CCC3)C(=O)[C@@H](CC(=O)NCC13CC4CC(CC(C4)C1)C3)C2`: the activation was 0.11%. With `COC(=O)c1cc(S(=O)(=O)N2CCN(c3ccccc3C)CC2)cn1C`, the activation is -4.6%. For `C(=N\Nc1ccc2ccccc2n1)/c1ccc2c(c1)OCO2` the value was 11.2% (active); for `CSc1ccc(Oc2cccc3c2S(=O)(=O)N([C@H](C)c2ccccc2)C[C@@H](COCc2ccccc2)O3)cc1C`, 1.48%.

For `CCOc1ccccc1/C=N/Nc1nc2ccccc2o1`, the activation was 10.6% (active). For `O=C(COC(=O)c1cnc(Cl)c(Cl)c1)NCc1ccco1` the value was -3.41%. For `Fc1ccccc1OCCSc1nc2ccccc2o1` the value was 3.51%; for `Cc1ccc(-c2nnc(SCC(=O)Nc3ccc(Oc4ccccc4)cc3)n2Cc2ccco2)cc1`, -0.14%; for `O=C1CSc2ccc(C(=O)NCc3ccccn3)cc2N1`, 3.35%. For `Cc1ccc(OCc2nnc(SC/C=C/c3ccccc3)n2Cc2ccco2)cc1` the value was -2.63%; for `O=C(NCC1COc2ccccc2O1)c1ccc(NC(=O)c2cc(F)ccc2F)cc1` (configuration not stated), -2.39%.

As for `C/C(=N\NC(=O)OC(C)(C)C)c1ccc[nH]1`, the activation was 13.9% (active). The value for `CNc1cncc(-c2cccc(C(=O)N3CCOCC3)c2)n1` was -2.58%; that for `Cc1nc2ccc(S(=O)(=O)N(C)CC(=O)NC(C)c3ccccc3)cc2s1` (configuration not stated) was -1.17%; that for `CC(C)(C)OC(=O)NCCc1ccccc1/C=C/S(=O)(=O)NCc1ccc(F)cc1` was 0.52%.

Regarding `Cc1cc2nc(-c3ccc(NC(=O)c4cccnc4)cc3)oc2cc1C`, the activation is 10.8% (active). For `Cc1ccc(Cn2cc(CN3[C@@H](CC(C)C)COc4ccc(Cl)cc4S3(=O)=O)nn2)cc1` the value was 0.41%. The value for `CNC(=O)/C(=C\C=C\c1ccccc1)NC(=O)c1ccc([N+](=O)[O-])cc1` was 1.17%; that for `C=CCN=C1NC(c2cccc(C(F)(F)F)c2)C(C(=O)OC)=C(C)N1C` (configuration not stated) was 1.38%. For `CC(=O)Nc1cccc(-c2csc(Nc3cccc(C)n3)n2)c1` the value was 16.6% (active); for `COC(=O)c1ccc(N2CCOCC2)c(NC(=O)c2ccc3c(c2)OCCO3)c1`, 0.79%; for `Cc1c(Br)c([N+](=O)[O-])nn1CC(=O)N1CCN(Cc2ccccc2)CC1`, 4.33%.

In the case of `CCOc1ccc2nc(C(=O)N3CCCC(C)C3)sc2c1` (configuration not stated), the activation is 17.9% (active). The value for `CC(=O)N1C[C@@H](CO)[C@@H](N(C)C(=O)C(C)(C)C)C[C@H]1c1ccccc1Br` was 4.28%; that for `O=[N+]([O-])c1ccc2c(c1)C(N1CCOCC1)/C(=C/C1(O)CCCCC1)O2` (configuration not stated) was -1.36%. The value for `Nn1c(SCC(=O)Nc2ccc(S(N)(=O)=O)cc2)nnc1-c1n[nH]c2c1CCC2` was 0.61%.

Turning to `CN(C(=O)CSc1nc(C2CC2)nc2ccccc12)c1nc(-c2ccccc2)cs1`, the activation was 0.14%. For `O=C1Nc2ccccc2OC1CC(=O)N1CCCCCCC1` (configuration not stated) the value was 3.97%. Turning to `CC(C)(C)c1cnnn1-c1ccc([N+](=O)[O-])cc1`, the activation is -1.27%. The value for `CC(=O)c1ccc(NC(=O)c2sc3nc4n(c(=O)c3c2C)CCCCC4)cc1` was 6.99%; that for `N#CC(=C1SC=CS1)c1nc(-c2ccccc2)cs1` was 8.13%. For `CC1=C(C(=O)N2CCOCC2)CC(CC(=O)NCCCN(C)C)C(=O)N1Cc1ccc(C(C)(C)C)cc1` (configuration not stated) the value was 1.86%; for `Oc1ccc(-n2nnnc2SCc2c(F)cccc2Cl)cc1`, 0.63%; for `COc1ccc(NC(=O)CC2COc3ccccc3O2)c(OC)c1` (configuration not stated), 1.72%.

With `CCN(C(=O)[C@@H](C1CC1)[C@@H](O)c1ccc2ccccc2c1)c1ccccc1`, the activation was -0.8%.

For the molecule `COc1cccc(N(CC(=O)NC2CCCC2)C(=O)Cn2nnc(-c3ccc(C)o3)n2)c1`, the activation was 0.01%. Turning to `COC1=C[C@H](C(=O)NCCNC(C)=O)[C@H](C)[C@@H](c2ccccc2)CC1=O`, the activation is -1.27%. In the case of `c1ccc2c(c1)nnn2-c1ccncc1`, the activation was 0.89%. The value for `COc1ccc(N2CCN(C(=S)Nc3ccc(S(N)(=O)=O)cc3)CC2)cc1` was -4.74%; that for `COc1ccc(C2=CN(Cc3ccccc3)C(c3ccc(OC)cc3)CC2=O)cc1` (configuration not stated) was 1.21%. For `N#Cc1c(NCCO)ccc([N+](=O)[O-])c1NCCO` the value was -1.17%. Take `CC(C)c1ccc(C=NNc2ccc([N+](=O)[O-])cn2)cc1`: the activation is 16.8% (active). As to `CC(C)(C)NC(=O)C(c1cccnc1)N(C(=O)c1cnco1)c1ccc(C(C)(C)C)cc1` (configuration not stated), the activation is -4.87%. The value for `CN(CC(=O)Nc1ccc(Cl)cc1)C(=O)CNC(=O)c1ccc2ccccc2c1` was 12.3% (active). For `Cc1ccnc(N2C(=O)c3ccc([N+](=O)[O-])cc3C2=O)c1` the value was 0.65%; for `Cc1ccsc1C(=O)N/N=C/c1ccc([N+](=O)[O-])cc1`, 13.9% (active).

In the case of `CN1CCN(c2ccc(NC(=O)c3ccccc3)cc2)CC1`, the activation is 10.5% (active).

As to `CCCCCCCCN1C(=O)[C@@H](CC(=O)NCc2ccc(C)o2)C[C@@]2(C(=O)OC)C1=C[C@H](C(C)(C)C)O[C@@H]2C`, the activation was -0.08%.

Take `O=S1(=O)c2ccc(N3CCN(Cc4ccccc4F)CC3)cc2Oc2ccccc2CN1Cc1cn(Cc2ccc(Cl)cc2)nn1`: the activation is 0.48%. The value for `Cc1ccccc1NC(=O)C1CCN(c2ncccn2)CC1` was 2.53%. In the case of `O=C(N/N=C\c1ccc(Br)cc1)c1ccc(Cn2cccn2)o1`, the activation was 10.5% (active).

For the molecule `CCOC(=O)C1=C(C)NC2=C(C(=O)CC(C)(C)C2)C1c1ccc2c(c1)OCO2` (configuration not stated), the activation is -2.39%. The value for `O=C(Nc1ccc(Br)cc1)OCCN1C(=O)CCC12CCC(c1ccccc1)CC2` (configuration not stated) was -0.22%; that for `O=C(CSc1nnc(-c2cccc(Cl)c2)n1Cc1ccco1)Nc1ccc(OCc2ccccc2)cc1` was -1.62%. Turning to `O=C(O)C1CCCN1S(=O)(=O)c1ccc(Br)cc1` (configuration not stated), the activation was 0.88%. The value for `COc1ccc(C#CCNCc2ccc(OC)cc2OC)cc1` was -1.32%; that for `O=C(COc1ccc(S(=O)(=O)N2CCCC2)cc1[N+](=O)[O-])N1CCCCC1` was -0.16%. The value for `O=C(NC1CCCC1)c1cc(-c2ccccc2)on1` was 36.2% (active).

As for `COC(=O)C[C@H]1CC[C@H]2[C@H](COc3ccc(NC(=O)C4CC4)cc3C(=O)N2C)O1`, the activation was 1.59%.

On to `COCCNC(=O)c1ccc(-n2c(SCc3cccnc3)nc3ccccc3c2=O)cc1`, for which the activation is -1.1%. For `O=C(c1cc(-c2cccs2)on1)N1CCCCC1` the value was 10.8% (active). The value for `CC1CCN(C(=O)c2ncn3c2C(=O)N[C@@H](C)C3)CC1` was 0.1%. The value for `C=CCN1C(=O)[C@H](CC(=O)N2CCN(C(=O)OCC)CC2)[C@@]2(C(=O)OCC)CCCC=C12` was 0.53%. Take `O=C(NCc1cccs1)C1CCN(S(=O)(=O)c2ccccc2[N+](=O)[O-])CC1`: the activation is 1.45%. The value for `Cc1nc2ccc(C(=O)N3CCN(C(=O)C(C)(C)C)CC3)cc2n1C1CCCC1` was -0.38%. The value for `NN=C(NN=Cc1ccccc1)c1ccccc1` was 10.3%; that for `CC(C)(C)n1nc2c(c1NC(=O)c1ccc(S(=O)(=O)N3CCCC3)cc1)CS(=O)C2` (configuration not stated) was -0.9%; that for `COc1cccc(N(C)C(=O)[C@@H](C)[C@@H](O)c2ccc3ccccc3c2)c1` was -0.12%. The value for `COc1ccc2c(c1)O/C(=C\c1ccccc1O)C2=O` was 13% (active); that for `CCOc1ccc(-c2nnc(-c3ccco3)o2)cc1` was 13.6% (active); that for `Cc1ccc(NNC(=O)c2cccs2)cc1Cl` was 1.51%.

For `COc1ccccc1C(=O)CSc1nnc(-c2ccccn2)n1-c1ccccc1`, the activation was -5.4%. For the molecule `COc1ccc(-c2csc(Nc3ccccn3)n2)cc1`, the activation was 16.9% (active). The value for `Clc1ccccc1-c1cc(COc2ccc3ccccc3c2)no1` was 0%. The value for `CCOC(=O)c1cc(C(C)C)sc1NC(=O)COC(=O)c1nccnc1N` was 0.71%.

Regarding `CCCCCn1nnnc1-c1nc2cc3ccccc3cc2[nH]c1=O`, the activation was 0.65%. For `CCCCNC(=O)C[C@H]1C(=O)N(Cc2ccc(OC)cc2)C2=CCCC[C@@]21C(=O)OCC` the value was -2.38%; for `Cc1c(C(=O)Nc2ccccn2)oc2ccc(Br)cc12`, 11.2% (active); for `O=C(C1CCCN1S(=O)(=O)c1ccccc1)N1CCc2ccccc2C1` (configuration not stated), -1.43%.
